# Assay results from PubChem BioAssay AID743286 (National Center for Advancing Translational Sciences (NCATS), 2014).
# The campaign covered roughly 1,100 compounds. About 340 (31%) were called active. Roughly 40% stayed inconclusive and do not appear here. The call rests on the fitted dose curve; in most records, active means well fitted inhibition curve with a large enough effect; inconclusive means small, poorly fitted or top-dose-only effect; inactive means flat fitted curve, though single readings scatter. The list is a sample of the results. A call without a number means that no potency is given here.
# Biological target: Phosphatidylinositol 5-phosphate 4-kinase type-2 alpha (Homo sapiens) (UniProt P48426)
# Assay: qHTS for Inhibitors of PI5P4K: Confirmation in Primary Assay; further: nearly all actives have a fitted effect of over 65% in size
# Conditions: PI5P4Kalpha enzyme, ADP-Glo luminescence, 60 min; series mostly up to 76.9 µM
# Procedure, shortened: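 Human PI5P4Kα activity was measured as ADP generation using ADP-Glo luminescence. Reactions ran 60 minutes at room temperature with 5 microM ATP in buffered conditions at pH 7.4 containing 5% DMSO.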
# Potency means the concentration at half of the fitted maximal effect.
# Sequence of Phosphatidylinositol 5-phosphate 4-kinase type-2 alpha (Homo sapiens) (P48426 whole entry, looked up): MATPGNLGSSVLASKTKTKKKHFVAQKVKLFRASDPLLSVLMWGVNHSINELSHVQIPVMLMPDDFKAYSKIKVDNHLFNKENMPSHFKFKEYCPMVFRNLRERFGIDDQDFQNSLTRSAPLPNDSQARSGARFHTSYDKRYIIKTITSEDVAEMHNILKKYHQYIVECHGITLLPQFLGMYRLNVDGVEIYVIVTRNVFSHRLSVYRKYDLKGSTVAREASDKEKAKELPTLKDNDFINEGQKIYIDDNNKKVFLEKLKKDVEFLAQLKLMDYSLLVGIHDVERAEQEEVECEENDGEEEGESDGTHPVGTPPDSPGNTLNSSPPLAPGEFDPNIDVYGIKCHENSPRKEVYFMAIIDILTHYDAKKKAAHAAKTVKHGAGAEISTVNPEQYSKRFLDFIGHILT
row,Structure (SMILES),Potency
1,OC(c1ccc(Cl)c(F)c1)c1ncc(-c2ccc(Oc3ccccc3)cc2)[nH]1 (centres undefined),inactive
2,O=C(COc1ccc2ccccc2c1)Nc1cccc(C(=O)Nc2ccccc2C(=O)O)c1,20 µM (active)
3,COc1ccc2c(c1)C=C(CN1CCN(Cc3ccccc3C)C(CCO)C1)CO2 (centres undefined),inactive
4,Clc1ccc2nc(-c3ccco3)c(Cc3ccccc3)n2c1,inactive
5,Cc1cc(C(=O)OCC(=O)Nc2cc(S(=O)(=O)N3CCOCC3)ccc2Cl)c(C)o1,inactive
6,CC(C)C(=O)Nc1ccccc1N1CCN(S(C)(=O)=O)CC1,inactive
7,Cc1nc(N)sc1-c1csc(Nc2cccc(C(=O)O)c2)n1,15.8 µM (active)
8,O=C(NCC1CC1)c1ccc(Nc2nc3ccc(Br)cc3[nH]2)cc1,inactive
9,Cc1oc(-c2ccc(Cl)cc2)cc1-c1nn2c(-c3ccoc3C)nnc2s1,14.1 µM (active)
10,NS(=O)(=O)c1cc(C(=O)NC2CCSc3ccccc32)ccc1Cl (centres undefined),0.891 µM (active)
11,CCNC(=O)COC(=O)c1cc(-c2ccco2)nc2ccccc12,14.1 µM (active)
12,CC(=O)c1cccc(NC(=O)c2cc(-c3ccco3)nc3ccccc23)c1,inactive
13,CC(C)NC(=O)c1onc(CSc2ccccc2F)c1C(=O)O,inactive
14,O=C(NC1CCC(O)CC1)c1cc(-c2ccco2)nc2ccccc12 (centres undefined),12.6 µM (active)
15,O=C(Cn1cncn1)NCc1ccccc1Br,inactive
16,Nc1nc(N)c2cc(S(=O)(=O)c3cccc(C(F)(F)F)c3)ccc2n1,inactive
17,NC(=O)C1CCN(c2cc(Cl)nc(N)n2)CC1,inactive
18,Cc1cccc(NC(c2ccc(O)cc2)c2ccc3ccc(C)nc3c2O)n1 (centres undefined),22.4 µM (active)
19,O=C(CSc1nc2c(cnn2-c2cccc(Cl)c2)c(=O)[nH]1)NCC1CCCO1 (centres undefined),inactive
20,O=C(Nc1nnc(-c2ccncc2)o1)c1ccccc1,inactive
21,COc1ccc(C2=CC3=C(Br)C(=O)C(C)(OC(=O)c4cccs4)C(=O)C3=CO2)cc1 (centres undefined),22.4 µM (active)
22,Cc1ccc(-c2cc(C(=O)NCc3ccco3)c3ccccc3n2)o1,14.1 µM (active)
23,N#Cc1c(NC(=O)CSc2ncnc3sccc23)oc(-c2ccco2)c1-c1ccco1,17.8 µM (active)
24,CN(CC(=O)Nc1ccc(F)cc1)C(=O)c1cc(-c2ccco2)nc2ccccc12,14.1 µM (active)
25,Cc1ccc(-c2csc(NS(=O)(=O)c3cccc(F)c3)n2)o1,11.2 µM (active)
26,S=C(NCc1ccco1)NCc1ccco1,14.1 µM (active)

row,Structure (SMILES),Potency
1,Cc1csc(NC(=O)CSc2nc3[nH]ncc3c(=O)[nH]2)n1,inactive
2,O=C1COc2ccc(S(=O)(=O)NCCc3ccccc3)cc2N1,inactive
3,CNC(=O)COC(=O)c1cc(-c2ccco2)nc2ccccc12,12.6 µM (active)
4,O=C(Nc1nnc(COc2ccc(Cl)cc2)s1)c1cccs1,inactive
5,Cc1cccnc1NC(=O)CSc1nnc(COc2ccc(C(C)C)cc2)n1C,inactive
6,Cc1cnc(NC(=O)CSc2c(Cl)cccc2Cl)s1,inactive
7,CCOc1ccc(CCNS(=O)(=O)c2cn(C)cn2)cc1OCC,inactive
8,COCCN(C(=O)COC(=O)c1cc2c(s1)CCC2)c1c(N)n(Cc2ccccc2)c(=O)[nH]c1=O,3.16 µM (active)
9,CCN(CC(=O)Nc1ccc(OC)cc1)C(=O)c1ccc([N+](=O)[O-])cc1,inactive
10,CCC(C)c1nc2ccsc2c(N2CCOC2=O)c1-c1ccccc1 (centres undefined),inactive
11,Cc1ccc(NCC(=O)Nc2ccc(Br)cc2)cc1C,inactive
12,O=[N+]([O-])c1ccc(-c2cc(-c3ccc(Cl)cc3)n[nH]2)cc1,inactive
13,Cc1ccc(-c2nc3c(c(=O)[nH]c(=O)n3Cc3ccccc3)n2C)o1,5.62 µM (active)
14,O=C(CSc1ncnc2sc3c(c12)CCC3)N1CCOCC1,inactive
15,NC(=O)c1c(NC(=O)CN2CCCC2)sc2c1CCCC2,inactive
16,CCN1CCN(Cc2ccc(NC(=O)c3cc(NC(=O)c4cc5cccc(OC)c5o4)cc(OC)c3)cc2C(F)(F)F)CC1,25.1 µM (active)
17,OCCCNc1nccc(-c2cc(Nc3cccc(Cl)c3)ncn2)n1,14.1 µM (active)
18,Cc1c(C(=O)O)sc2ncnc(N3CCCCC3C)c12 (centres undefined),10 µM (active)
19,Cc1cc(C(=O)OCC(=O)Nc2c(F)cccc2F)c(C)n1-c1ccccc1,inactive
20,Cc1cc(Oc2ccc(C#N)cc2)nc(NCc2ccccc2)n1,inactive
21,CC(=O)Nc1ccc2nc(SCC(=O)NCCOc3ccccc3)sc2c1,inactive
22,CN1CCN(S(=O)(=O)c2ccc(N3CCc4ccccc4C3)nc2)CC1,inactive
23,CCCN(C(=O)c1cccc(-n2cccc2)c1)c1c(N)n(Cc2ccccc2)c(=O)[nH]c1=O,7.08 µM (active)
24,CCCCOc1ccc(S(=O)(=O)NC(=O)C2(C)CCN2C(=O)CCc2ccccc2)cc1 (centres undefined),inactive
25,COc1ccc(C(=O)N2CCC2(C)C(=O)O)cc1F (centres undefined),inactive
26,CCc1ccccc1N1CSC2=C(C#N)C(c3ccccc3F)CC(=O)N2C1 (centres undefined),14.1 µM (active)

row,Structure (SMILES),Potency
1,COc1ccc(Cl)cc1C(Nc1cccnc1)c1ccc2cccnc2c1O (centres undefined),12.6 µM (active)
2,CC1Cc2ccccc2N1C(=O)COC(=O)CCc1nc2ccccc2c(=O)[nH]1 (centres undefined),inactive
3,CCN1CCN(C(=O)Cn2nc(-c3ccc(Cl)cc3)ccc2=O)CC1,inactive
4,CCn1c(CC(=O)Nc2ccccc2F)nnc1SCC(=O)NC1CCCCC1,inactive
5,Cc1ccc(C(c2nnnn2CS(=O)(=O)c2ccc(C)cc2)N2CCC(C)CC2)cc1 (centres undefined),inactive
6,O=C(CCN1CCc2ccccc2C(c2ccccc2)C1)c1ccc2c(c1)OCCO2 (centres undefined),inactive
7,CN1CCN(C(c2ccc(Br)cc2)c2cc(Cl)c3cccnc3c2O)CC1 (centres undefined),15.8 µM (active)
8,COc1cccc(NC(=O)CN(C)C(=O)c2cc(-c3ccco3)nc3ccccc23)c1,15.8 µM (active)
9,Cc1ccc(S(=O)(=O)N(C(=O)c2ccco2)c2cc3sc(=O)oc3c3ccccc23)cc1,inactive
10,O=C(COc1ccc([N+](=O)[O-])cc1)Nc1cccnc1,inactive
11,CCOc1ccc(CC(=O)Nc2sc(Cc3ccccc3)c(C)c2C(N)=O)cc1OCC,inactive
12,CC(C)C(=O)Nc1nnc(NC(=S)Nc2ccccc2)s1,20 µM (active)
13,CCc1nnc(NC(=O)c2ccc(S(C)(=O)=O)cc2)s1,inactive
14,c1cc2c(cc1C1=NNC(=NC3CC3)SC1)OCCO2,28.2 µM (active)
15,Cc1ccc2cc(CCl)c(Cl)nc2c1,inactive
16,O=c1c2ccccc2[nH]c2ccc(O)cc12,20 µM (active)
17,COc1cc(CNc2ccc(N3CCCC3)cc2)cc(Cl)c1OC,inactive
18,O=C(c1cccc(-n2cccc2)c1)N1CCN(S(=O)(=O)c2ccccc2)CC1,3.98 µM (active)
19,N#CC1=C2SCN(c3ccccc3)CN2C(=O)CC1c1cccs1 (centres undefined),15.8 µM (active)
20,COc1ccc(C(C(=O)NC2CCCC2)N(C(=O)c2snc(C(N)=O)c2N)c2cccc(O)c2)cc1 (centres undefined),inactive
21,COc1cccc(C2CC(=O)N3CN(c4cccc(Cl)c4C)CSC3=C2C#N)c1OC (centres undefined),39.8 µM (active)
22,O=C(NCc1ccco1)c1c2c(nc3ccccc13)CCC2,10 µM (active)
23,CCOc1ccc(C(Nc2cccnc2)c2cc(Cl)c3cccnc3c2O)cc1 (centres undefined),6.31 µM (active)
24,O=S(=O)(NCCC1=CCCCC1)c1cccc(S(=O)(=O)N2CCOCC2)c1,inactive
25,O=C(c1cc(-c2ccco2)nc2ccccc12)N(Cc1nnc(-c2ccc(Cl)cc2)o1)C1CC1,inactive
26,CCc1nnc(NC(=O)c2cc(-c3ccco3)nc3ccccc23)s1,3.55 µM (active)

row,Structure (SMILES),Potency
1,Cc1ccc(NC(=O)CN(C)C(=O)c2cc(-c3ccco3)nc3ccccc23)cc1,8.91 µM (active)
2,NC(=O)c1ccsc1NC(=O)COC(=O)c1ccccc1F,22.4 µM (active)
3,CC(Oc1ccc(F)cc1)C(=O)N1CCN(c2ncccn2)CC1 (centres undefined),inactive
4,COCCNC(=O)Nc1ccc2nc(-c3ccco3)c(-c3ccco3)nc2c1,6.31 µM (active)
5,CCOc1ccccc1N1CSC2=C(C#N)C(c3c(OC)ccc4ccccc34)CC(=O)N2C1 (centres undefined),20 µM (active)
6,Cc1cc(C(=O)Nc2cccc3c2O[C@@H](CN(C)S(C)(=O)=O)[C@H](C)CN([C@@H](C)CO)C3=O)n(C)n1,inactive
7,O=C(NCC1CCCCC1)c1cccc([N+](=O)[O-])c1,inactive
8,O=C(CSc1nc(O)cc(=O)n1-c1ccccc1)Nc1nc2ccccc2s1,inactive
9,COC(=O)Nc1ccc(S(=O)(=O)N2CCC(C(=O)N3CCC(C)CC3)CC2)cc1,inactive
10,COc1ccc(S(=O)(=O)/N=C2\C=C(NS(=O)(=O)c3ccccc3)C(=O)c3ccccc32)cc1,31.6 µM (active)
11,CN(C)C(=O)c1ccc(NC(=O)COC(=O)C2=COCCO2)cc1,inactive
12,Cc1ccc(C)c(S(=O)(=O)Nc2ccc3oc(C)c(C(=O)O)c3c2)c1,15.8 µM (active)
13,CSc1ncccc1C(=O)Nc1ccc(OC(F)(F)F)cc1,inactive
14,CC1Cc2ccccc2N1C(=O)CNc1cccc(S(=O)(=O)N2CCCC2)c1 (centres undefined),inactive
15,COc1ccc(C2CC(=O)N3CN(c4ccc(C)c(Cl)c4)CSC3=C2C#N)cc1OC (centres undefined),inactive
16,O=C(O)c1cccc(NC(=O)c2cn(-c3ccccc3)nc2-c2cc3ccccc3o2)c1,14.1 µM (active)
17,Oc1cc2c(cc1C(c1ccc(Cl)c(Cl)c1)N1CCCC1)OCO2 (centres undefined),12.6 µM (active)
18,Cc1ccc(NC(=O)c2cccc(C(=O)Nc3ccc(C)cc3C(=O)O)c2)c(C(=O)O)c1,8.91 µM (active)
19,O=C1NC(c2cc(Cl)cc([N+](=O)[O-])c2O)Nc2ccccc21 (centres undefined),8.91 µM (active)
20,COc1ccc(CC(=O)NCC(=O)NC(Cc2ccccc2)C(=O)O)cc1 (centres undefined),inactive
21,Cc1cccc(NC(=O)CNC(=O)c2cccc(-n3cccc3)c2)c1C,6.31 µM (active)
22,Cc1cc(NC(=O)CSc2cn(CCNC(=O)c3ccccc3)c3ccccc23)no1,14.1 µM (active)
23,COc1cc(Cl)c(C)cc1NC(=O)CSc1sc2c(O)cc(=O)[nH]c2c1C#N,5.01 µM (active)
24,Cc1sc2ncnc(NC(C)C(=O)O)c2c1C (centres undefined),3.98 µM (active)
25,CCCCCCNC(=O)c1cc(-c2ccco2)nc2ccccc12,7.08 µM (active)
26,O=C(Nc1cccc(Cl)c1)N1CCCC1,inactive
